# Results taken from PubChem BioAssay AID449762 (Southern Research Specialized Biocontainment Screening …, 2010).
# Out of some 330,000 compounds screened, about 1,900 (0.58%) were called active. Inconclusive results (about 4%) are left out. The list is a sample of the results. Entries with a potency or affinity are not part of this list. Values without a mark were called inactive. No stated cut-off is given here; in the data, inconclusive means inhibition above about 70% without an active follow-up result; inactive means below that.
# Test: M. tuberculosis growth inhibition, HTS (AID 449762);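 further: bacterial growth assessed after seven days of incubation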
# Settings: M. tuberculosis H37Rv growth inhibition, 7H9 media; at 25 µM; hits give high values
row,Compound,inhibition [%]
1,CCn1nc(NS(=O)(=O)c2ccc([N+](=O)[O-])cc2)c2cc3cc(C)ccc3nc21,2.04
2,COc1cccc(C(=O)OC(C)C(=O)Nc2ccc3c(c2)OCO3)c1 (stereo not given),-7.8
3,COc1ccc(-n2nc(C(=O)NCC(=O)N3CCCCCC3)c3ccccc3c2=O)cc1OC,-4.92
4,COc1ccc(Cn2cnc3c(N)c(C)c(C)cc32)cc1,-12.4
5,COC(=O)CSc1nc(SCc2ccccc2Cl)nc2c1CCCC2,-6.09
6,CN(C)c1nc(SCc2ccccc2Cl)nc2c1CCCC2,20.2
7,CC(C)OC(=O)c1nnn(-c2nonc2N)c1CN1CCCCCC1,-9.91
8,Cc1ccc(OCc2cc(C(=O)NCCn3cccn3)no2)cc1C,10.8
9,COc1ccc(C(=O)NC(NC(=S)Nc2ccc(S(N)(=O)=O)cc2)C(Cl)(Cl)Cl)cc1 (stereo not given),-5.71
10,Oc1ccc(C2=CCNCC2)cc1O,-1.15
11,CN1c2ccc([N+](=O)[O-])cc2N(C)C1(C)c1ccccc1 (stereo not given),-1.96
12,CN1c2ccccc2N(C)C1(C)c1ccccc1,4.29
13,Cc1cc(C=C2C(=O)N(C)C(=S)N(C)C2=O)c(C)n1-c1cccnc1,-1.48
14,Cc1cc(/C=C2/SC(=S)N(c3cccc(Cl)c3)C2=O)c(C)n1-c1cccnc1,59.7
15,COc1cccc(CCc2nnc(CCC(=O)N3CCN(Cc4ccccn4)CC3)o2)c1,-0.82
16,COc1ccccc1C(=O)c1c(C)c(CCC#N)n2ccccc12,2.58
17,O=C(COC(=O)C12CC3CC(CC(C3)C1)C2)N1CCN(S(=O)(=O)c2ccccc2)CC1,6.15
18,CN(C1CCCCC1)S(=O)(=O)c1ccc(SCC(=O)NC(C)(C)C)nc1,-0.68
19,CN1CCN(Cc2cc(Cl)c3cccnc3c2OC(=O)c2cccs2)CC1,-8.53
20,CN(C)C(=O)Oc1c(Cl)cc(Cl)c2cccnc12,0.5
21,CN1C(=O)CC(N2CCN(CCN=CC3=C(O)CC(C)(C)CC3=O)CC2)C1=O (stereo not given),9.46
22,O=C(CS(=O)(=O)Cc1ccccc1)Nc1ccc(Br)cc1F,-10.1
23,COn1c2c(c3c4no[n+]([O-])c4ccc31)CCCC2,12.5
24,CCOC(=O)c1c(C)n(OC)c2ccc3c(no[n+]3[O-])c12,-8.43

row,Compound,inhibition [%]
1,Cc1ccc2[nH]c(=O)c(CN(CC3CCCO3)C(=O)c3ccncc3)cc2c1 (stereo not given),4.74
2,CN1CCc2c(C#N)c(N3CCCCC3)nc(NCc3ccccc3)c2C1,8.6
3,CCCCCNc1nc(NCCCO)c(C#N)c2c1CN(C)CC2,1.69
4,CC(=O)NC(C)(CC(=O)c1ccccc1)c1ccccc1 (stereo not given),-8.86
5,S=C(NCCCN1CCOCC1)N(Cc1ccccc1)Cc1ccccc1,-1.92
6,Cc1ccccc1Nc1nn2c(=O)c3ccccc3nc2s1,4.93
7,C=CCSc1nn2c(=O)c3ccccc3nc2s1,66.1
8,Cc1nc(SCC(C)C)[nH]c(=O)c1Cc1ccccc1,-4.67
9,O=C(OCc1nnc(-c2ccccc2)o1)c1ccc([N+](=O)[O-])s1,63.8
10,O=C(OCc1nnc(-c2ccccc2)o1)c1ccccc1,3.86
11,COc1ccc(OC)c(NC2=NCCCS2)c1,-1.69
12,COc1ccc(C(CNC(=O)C(=O)NC2CCCCC2)N2CCN(C)CC2)cc1 (stereo not given),-12.6
13,COc1ccc(OC)c(N2Cc3ccccc3C2)c1,3.42
14,COc1ccccc1CC(=O)N1CCN(c2ccccc2F)CC1,3
15,COc1ccccc1NC(=O)Nc1nc(CC(=O)NCc2c(F)cccc2F)cs1,29.2
16,O=C(Nc1cccc(S(=O)(=O)N2CCOCC2)c1)c1cc(=O)[nH]c2ccccc12,-2.49
17,CN(C)Cc1nc2ccccc2c(=O)n1CC#N,-2.77
18,N#CCn1c(Cc2ccccc2)nc2ccccc2c1=O,-1.48
19,CCOCCc1nnc(NC(=O)CS(=O)(=O)c2ccc(C)cc2)s1,-7.28
20,COc1ccccc1CN1CCC(n2nccc2NC(=O)CCCc2ccccc2)CC1,3.32
21,CCOC(=O)C1=C(CSc2nc3c(cc2C#N)CN(C)CC3)OC(N)=C(C#N)C1c1ccc(Cl)cc1 (stereo not given),-0.9
22,COc1ccc(C(CC(=O)NCCCN2CCOCC2)NS(=O)(=O)c2ccc(C)cc2)cc1 (stereo not given),-3.32
23,Cc1ccc(NC(=O)C2CCN(c3cnccn3)CC2)cc1,-0.63
24,CCCc1ccc(NC(=O)C2CCCN(c3cnccn3)C2)cc1 (stereo not given),3.51

row,Compound,inhibition [%]
1,COc1ccc(NC(=O)C2CCCN2S(=O)(=O)c2ccc3c(c2)CCC(=O)N3)cc1 (stereo not given),-21
2,CCCn1c(CCc2ccccc2)nnc1SCC(=O)N1CCCC1,-5.53
3,C[C@]12CCC(=O)C=C1CC[C@@H]1C2[C@H](O)C[C@]2(C)C(=O)CCC12 (stereo not given in full),2.16
4,Cc1nnc(NC(=O)c2cc(-c3ccncc3)nc3c(C)cccc23)s1,9.24
5,Cc1cc(NC(=O)c2cc(-c3cccnc3)nc3c(C)c(C)ccc23)no1,2.95
6,CCN(CC)S(=O)(=O)c1cccc(-c2n[nH]c(=S)n2CC(C)C)c1,4.49
7,COC(=O)N(NC(=O)C(O)(CCC(C)C)CCC(C)C)c1ccccc1,2.67
8,CCOC(OCC)P(=O)(C(C)C)C(C)C,-4.61
9,Cc1ccc(-c2nnc3c(C(F)(F)F)nc4ccccc4n23)cc1,0.23
10,Cc1cc(-c2cc(-c3ccc(Cl)cc3)on2)nc(NC2CCCC2)n1,31.4
11,CC(C)c1cc(-c2cc(-c3ccccc3)on2)nc(NC2CCCC2)n1,5.62
12,CCCCN(C)C(=O)CC(NS(=O)(=O)c1ccc(NC(C)=O)cc1)C(C)C (stereo not given),0.04
13,O=C(NCc1nnnn1-c1ccc(Cl)cc1)c1ccc(Br)o1,-0.54
14,Cc1ccc(-n2nnnc2CNC(=O)c2ccc(Br)o2)cc1C,11.2
15,O=C(O)C1C2C=CC(C2)C1C(=O)NCc1ccc(Cl)cc1Cl (stereo not given),7.08
16,Oc1ccccc1-c1cc(C(F)(F)F)nc(-c2ccccc2)n1,6.24
17,Oc1ccccc1-c1cc(C(F)(F)C(F)F)nc(-c2ccccc2)n1,12.1
18,COc1ccc(C)cc1N/C(N)=N/c1nc(C)cc(C)n1,5.92
19,Cc1cc(C)nc(/N=C(\N)Nc2cc([N+](=O)[O-])ccc2C)n1,1.78
20,CC(=O)N/C(=C\c1ccccc1)C(=O)OCC(=O)NC(C)C12CC3CC(CC(C3)C1)C2 (stereo not given),10.4
21,O=C(CCC(=O)OCc1ccc([N+](=O)[O-])cc1)Nc1ccccc1Cl,-11.9
22,CC(C)(C)NC(=O)C(=O)NNC(=O)c1ccccc1,-5.28
23,CC(C)(C)c1ccc(C(=O)NNC(=O)c2ccc(Cl)cc2)cc1,-6.43
24,Cc1cc(C)c(S(=O)(=O)c2cc(F)ccc2C)c(Cl)n1,6.18

row,Compound,inhibition [%]
1,Cc1cc(/C([O-])=C(/C(=S)Nc2ccc(F)cc2)[n+]2ccccc2)c(C)n1-c1ccc(F)cc1,-9.36
2,Cc1cc(/C([O-])=C(/C(=S)Nc2ccccc2)[n+]2ccccc2)c(C)n1-c1ccccc1,38.1
3,CC(CC(=O)N1CCN(S(=O)(=O)c2ccc(Cl)cc2)CC1)n1cncn1 (stereo not given),7.22
4,Cc1cc2nncn2c(Cc2ccccc2)n1,-5.06
5,CCCNC(=O)c1onc(CSc2ccccc2)c1C(=O)NCCC,3.78
6,CCc1cc2c(=O)n(CC(C)C)cnc2s1,13.2
7,CCc1cc2c(=O)n(CC(=O)NC3CCCCC3)cnc2s1,-19.5
8,Cc1sc2ncn(CC(=O)N(CC(=O)NC3CCCC3)Cc3cccs3)c(=O)c2c1C,-6.3
9,O=C(CCc1nc(-c2ccccc2F)no1)NCCc1ccccc1Cl,-5.37
10,CC(=O)Oc1ccc(C(=O)Nc2cccc(C(=O)c3ccc(C)c(C)c3)c2)cc1,6.87
11,O=C(N/N=C/c1ccc(O)cc1)c1cc[n+](Cc2ccccc2)cc1,-5.45
12,O=C(C[n+]1cccc(C(=O)N/N=C/c2ccc(Br)cc2)c1)c1ccccc1,-3.73
13,Cn1c(=O)n(C)c2cc([N+](=O)[O-])c(N3CCN(S(=O)(=O)c4ccc(C(C)(C)C)cc4)CC3)cc21,-9.94
14,CCN1CCN(c2oc(COc3ccc(Cl)cc3)nc2C#N)CC1,8.42
15,Cc1ccc(OCc2nc(C#N)c(N3CCN(Cc4ccccc4)CC3)o2)cc1,-9.38
16,CCCc1nc2oc3c(NCc4ccccn4)ncnc3c2c2c1COC(C)(C)C2,-3.19
17,CCOc1ccc(N2CC(C(=O)N3CCCCCC3)CC2=O)cc1 (stereo not given),-1.61
18,COc1ccc(NC(=O)CSc2nnc3ccc(-c4ccccn4)nn23)c(OC)c1,-1.07
19,CNCc1ccccc1OCC(=O)Nc1ccccc1,-16.8
20,CC(C)(CO)NCc1ccccc1OCC(=O)Nc1ccccc1,-10.3
21,CCc1cc2c(SCC(=O)c3cccs3)ncnc2s1,-6.51
22,CCNCC(=O)N1c2ccccc2CCc2ccc(NC(C)=O)cc21,-1.99
23,CCNCC(=O)N1c2ccccc2CCc2ccc(NC(=O)OCC)cc21,8.22
